Results reported in PubChem BioAssay (NCI).
About 83,000 compounds went through this panel and 20% of them were active in at least one assay; those are over-represented in the sample as a whole.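 Interpretation: 100, growth as untreated; towards 0, rising growth inhibition; 0, no net growth; 0 to -100, cell death. Compounds scoring below 10 were considered active.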 Unmarked numbers belong to inactive results. Activity calls are given as the source filed them.

Key:
Test in all cases: NCI-60 one-dose screen, 48 h (100 = growth as untreated, 0 = no growth, -100 = all killed)
Conditions in all cases: 10 µM unless noted
NCI-H23 lung = test system: NCI-H23 lung
NCI-H226 lung = test system: NCI-H226 lung
NCI-H322M lung = test system: NCI-H322M lung
HOP-62 NSCLC = test system: HOP-62 NSCLC
NCI-H460 lung = test system: NCI-H460 lung
HOP-92 NSCLC = test system: HOP-92 NSCLC
NCI-H522 lung = test system: NCI-H522 lung
A549/ATCC NSCLC = test system: A549/ATCC NSCLC
786-0 renal = test system: 786-0 renal
COLO 205 colon = test system: COLO 205 colon

Structure (SMILES)	growth (NCI-H23 lung)	growth (NCI-H226 lung)	growth (NCI-H322M lung)	growth (HOP-62 NSCLC)	growth (NCI-H460 lung)	growth (HOP-92 NSCLC)	growth (NCI-H522 lung)	growth (A549/ATCC NSCLC)	growth (786-0 renal)	growth (COLO 205 colon)
CC1OC(C(=O)N2CCN(CCO)CC2)CC1COC1CCCCC1 (stereo not given)	94% [50 µM]	84.3% [50 µM]	90.9% [50 µM]	85.7% [50 µM]	100% [50 µM]	87% [50 µM]	93.2% [50 µM]	94.2% [50 µM]	109% [50 µM]	105% [50 µM]
O=C1C(c2c(O)[nH]c3ncccc23)=Nc2ccccc21	76%	89%	79.7%	86.8%	47.7%	96.9%	76.3%	82.4%	84.1%	82.8%
O=C(/C=C/c1ccco1)Nc1ncc(Cc2ccc(F)cc2)s1	23.4%	51.8%	47.2%	25.8%	6.54% (active)	90.5%	-2.92% (active)	23.9%	38.4%	4.77% (active)
CCC(C)C(N)C(=O)NC(CC(C)C)C(=O)N1CCCC1C(=O)NC(Cc1c[nH]c2ccccc12)C(=O)NC(CCCCN)C(=O)NC(Cc1c[nH]c2ccccc12)C(=O)N1CCCC1C(=O)NC(Cc1c[nH]c2ccccc12)C(=O)NC(Cc1c[nH]c2ccccc12)C(=O)N1CCCC1C(=O)NC(Cc1c[nH]c2ccccc12)C(=O)NC(CCCNC(=N)N)C(=O)NC(CCCNC(=N)N)C(N)=O (stereo not given)	104%	112%	100%	103%	107%	86.2%	97.7%	106%	102%	97.2%
Cc1ccc(-c2nn(CC(=O)N3CCOCC3)c(N)c2C#N)cc1	100%	102%	110%	108%	106%	111%	101%	95.8%	100%	122%
COc1ccc(-c2nc3cc(C(=O)NC4CCCCC4)ccc3n2C2CCCCC2)cc1	92.5%	115%	85.8%	101%	86.2%	121%	73.5%	89.4%	88.3%	73.6%
O=C(NC1CCCCCC1)c1ccc2c(=O)n3c(nc2c1)CCCCC3	97.7%	106%	90.7%	99.2%	101%	84.6%	103%	97%	106%	102%
Cc1ccc(OCCOCCOCCOCCOc2ccc(C)n(O)c2=S)c(=S)n1O	18.5%	7.35% (active)	23.6%	-0.489% (active)	1.54% (active)	36.8%	17.9%	12.5%	-5.93% (active)	5.35% (active)
CN1CCN(Cc2ccc(NC(=O)c3cncc(C#Cc4c(N)ncc5c(F)cccc45)c3)cc2C(F)(F)F)CC1	-66.3% (active)	14%	-23.7% (active)	-80.2% (active)	-48% (active)	-58.8% (active)	-76% (active)	-90.6% (active)	-79% (active)	-83.6% (active)
COc1ccc(/C=C\c2cc(OC)c(OC)c(OC)c2)cc1OCC(=O)Nc1nc2ccccc2s1	23.5%	41.7%	61.6%	62.5%	1.29% (active)	50.6%	-21.8% (active)	29.9%	51.4%	6.65% (active)
CN1/C(=C/C=C/c2n(Cc3ccc4ccccc4c3)c(Cl)c(Cl)[n+]2Cc2ccc3ccccc3c2)Oc2ccccc21	-80% (active)	-75.4% (active)	-10.6% (active)	-85.7% (active)	-74.5% (active)	-81% (active)	-81.6% (active)	-86.7% (active)	-82.6% (active)	-80.1% (active)
CO[C@]12C=C/C(=C(/C(=O)OCc3cccnc3)C(=O)CCCCCCCC[C@]3(OC)C=C/C(=C(/C(=O)OCc4cccnc4)C(=O)CCCCCCCC1)O3)O2	-75.3% (active)	-78.1% (active)	-85% (active)	-33.1% (active)	-18.3% (active)	-28.5% (active)	-39.6% (active)	-19.6% (active)	-64.1% (active)	-56.5% (active)
CCOC(=O)c1cc(C(=O)c2cc(OC)cc(OC)c2)n2ccccc12	67.3%	73.5%	86.3%	30%	15%	64.3%	40.9%	35.7%	36.4%	13.5%
Cn1nc(-c2ccc(Cl)cc2)nc2c(=O)n(C)c(=O)nc1-2	-45% (active)	-51.4% (active)	-68.5% (active)	-72.9% (active)	0.75% (active)	-28.9% (active)	-75.4% (active)	-25.2% (active)	-82.2% (active)	-90.6% (active)
CC(CN)[C@@H]1CC[C@]2(CO)CC[C@]3(C)[C@H](CC[C@@H]4[C@@]5(C)CCC(NCCO)C(C)(C)[C@@H]5CC[C@]43C)[C@@H]12 (stereo not given in full)	89.6%	95.8%	86.8%	86.6%	4.46% (active)	61.6%	59.3%	59.2%	59.2%	67.5%
Oc1c(Cl)cc(Cl)c2ccc(CN3CCNCC3)nc12	52.7%	61.6%	58.1%	29.3%	31.8%	54.1%	67.8%	30.8%	49.2%	102%
CN(C)C(=S)NN=C(c1ccccn1)c1ccccn1	38.5%	24.6%	11.5%	26%	0.166% (active)	64.7%	13.7%	12.9%	14.6%	38%
O=C1NC(=O)C(=Cc2cc(-c3ccc(Cl)cc3)n(-c3ccccc3)n2)C(=O)N1	99.3%	82.5%	94%	99.4%	98.6%	94.4%	103%	97.4%	82.5%	108%
O=C(CSc1nc(-c2ccccc2)cn1-c1ccc(Cl)cc1)c1ccc([N+](=O)[O-])cc1	78.5%	84.7%	89%	96.2%	79.5%	87.5%	70.5%	86.8%	90.3%	96.1%
